This is one part of a sample in which hits are shown more often than they occur.
Pf Dd2 growth: inhibitors of Plasmodium falciparum Dd2 growth; P. falciparum Dd2 growth, SYBR Green, 72 h; Potency, µM (top dose mostly 28.9 µM), inactives show top-dose activity, negative = inhibition, usual class: inhibitors; actives 4.3% (n = 120,000); active = well fitted inhibition curve with a large enough effect;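 note: plate controls were DMSO vehicle for no effect and reference drug for full effect; nearly all actives have a fitted effect of over 65% in size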
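Infected erythrocytes (Dd2, 0.3% parasitemia, 2.5% hematocrit final) are added to compound in RPMI-1640/Albumax II medium, grown 72 h at 37C in low oxygen, then lysed with saponin/Triton-X containing SYBR Green and read by fluorescence.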
Active calls of the source: *; i = inactive; [ ] = dose if it differs, or a comment. Potency is the fitted concentration of half-maximal effect.

SMILES | Pf Dd2 growth
COc1ccc2c(CNC3CCCCCC3)c(C(=O)O)n(Cc3cccc(F)c3)c2c1 | -8%
COc1ccc(-c2nn3c(=O)cc(CN4CCN(C(=O)/C=C/c5ccccc5)CC4)nc3s2)cc1 | -20%
CCCC1C=CCN1C(=O)c1coc(CN2CCN(c3ccccc3F)CC2)n1 (configuration not stated) | -10%
Cc1ccccc1N(C)C1CN(Cc2cccnc2)C1 | 13µM*
Cc1ccc(S(=O)(=O)N(CC(=O)NCCSc2ccc(Cl)cc2)c2cccc(Cl)c2)cc1 | i
CC1CCN(C(=O)C[C@@H]2O[C@H](CNC(=O)C3CC3)[C@@H](O)[C@H]2O)CC1 | 2%[44.1 µM]
Cc1ccc(-c2cccc(CN3CC4CCC(C3)N4c3ccc(C(F)(F)F)cc3)c2)c(C)c1 | 185%
CN1CCCN(C[C@@H]2CN(C(=O)c3cccn3C3CC3)C[C@@H]2CO)CC1 | -4%
CC(=O)Nc1ccc2c(c1)nc1n2[C@@H](CNC2CCN(C)CC2)COC1 | 4%[44.1 µM]
Cc1cccc(NC(=O)N2CCCC(Cn3cnc4cccnc43)C2)c1C (configuration not stated) | i
CC(C)Cc1cc(CNC(=O)[C@H]2CNC[C@H](C(=O)N3CCCC3)C2)no1 | 16%
CCOC(=O)C1=C(CNCc2ccccc2)NC(=O)NC1c1ccc(C)cc1 (configuration not stated) | 10µM*
Cc1n[nH]c(C)c1CCC(=O)NCC1CCN(c2cc(-c3ccc(F)cc3)[nH]n2)CC1 | i
COc1cccc(Nc2ccc3c(n2)C(C)(C(=O)NCCc2ccccn2)CN(C)C3)c1 (configuration not stated) | 3.2µM*
Cc1cccc(N2CCN(C(=O)C3CCN(S(=O)(=O)c4c(C)noc4/C=C/c4ccccc4F)CC3)CC2)c1C | i
COc1cccc(CCC(=O)N2CCC3(CC2)N=C(c2ccc(Cl)cc2)NO3)c1 | i
CCC1=Nc2cc(C(=O)NC(C)c3ccccc3)ccc2Sc2ccc(Cl)cc21 (configuration not stated) | 8.9µM*
Cc1cccc(N2CCN(C(=O)c3ccc4c(c3)c(C)c(C)n4C)CC2C)c1 (configuration not stated) | i
COc1ccc(-n2ncc(C(=O)N3CCOCC3)c2C2CCN(C(=O)OC(C)(C)C)CC2)cc1 | 41%
O=C(CN1C(=O)COc2ccc(C(=O)COc3ccc(Cl)cc3F)cc21)NC1CCCCC1 | 5%
CC(C)(C)OC(=O)N1CCCCC1Cn1c(=O)[nH]c2cccnc21 (configuration not stated) | 11%[44.1 µM]
O=C(Nc1ccc([C@H]2OCC(=O)N(Cc3ccc(F)cc3)[C@@H]2CO)cc1)C1CCOCC1 | -16%
Cc1ccc(-c2noc([C@@H]3CCCN3C(=O)c3ccc(C(C)(C)C)cc3)n2)cc1 | 54%
Cc1noc(C)c1C(=O)N1Cc2ccccc2CC2(CCCCN2C)C1 (configuration not stated) | -24%
COc1ccccc1-c1ccc(CN)cc1 | -27%[44.1 µM]
SMILES | Pf Dd2 growth
COCCn1ccc2c(C3=CCOCC3)nc(-c3cccc(CO)c3)cc21 | i
CC1(C)[C@H](Cc2cc(-c3ccc(F)cc3)on2)C[C@@H]1NC1CCC1 | 11µM*
Cc1ccn2c(Nc3ccc(F)cc3)c(-c3ccccn3)nc2c1 | 4.5µM*
CC(C)NC(=O)NC[C@H]1O[C@@H](CO)[C@@H](O)[C@H]1N(C)CCc1ccccn1 | -1%
COCC(=O)N[C@@H]1C=C[C@@H](c2c(C)nn(-c3ccc(C(C)(C)C)cc3)c2C)C1 | -14%[44.1 µM]
COc1cccc(CN2Cc3c(CN(C)Cc4ccccc4)nnn3CCC2=O)c1 | 10µM*
CN(C)C(=O)c1ccc(-c2ccc3ncn(-c4ccc(F)cc4F)c(=O)c3n2)cc1 | i
O=C(c1nc(-c2ccccc2)c2ccccn12)N1CCOCC1 | -27%[44.1 µM]
COc1cccc(NC(=O)[C@@H]2C[C@H](c3ccc(F)cc3)N(Cc3csc(C)n3)C2)c1 | -4%[44.1 µM]
CCOC(=O)C1=CN(CC(=O)Nc2ccc(C(F)(F)F)cc2)S(=O)(=O)N=C1C | 45%
COc1ccc(CN2C(=O)CO[C@H](c3ccc(NC(=O)NC(C)(C)C)cc3)[C@H]2CO)cc1 | i
CC(C)CNC(=O)c1ccc(CN2C(=O)NC3(CCS(=O)(=O)CC3)C2=O)cc1 | i
COc1ccc(-n2c(-c3ccco3)nc3c(cnn3-c3ccc(Cl)cc3)c2=O)cc1 | 10µM*
CC(C)CCN1CCC(N2CCN(C(=O)c3ccccc3Br)CC2)C1=O (configuration not stated) | -15%
O=C(OCC1CCCO1)c1ccc2c(c1)N(Cc1cccc(F)c1)C(=O)c1ccccc1S2(=O)=O (configuration not stated) | 3%
COc1ccccc1NC(=O)Cn1cnc2c(nc3n2CCCCC3)c1=O | 29%
COc1cc(NC(=O)NC[C@H]2O[C@@H](CO)[C@@H](O)[C@H]2N2CCN(c3ccccc3)CC2)cc(OC)c1 | i
CCC(C)C(=O)NCc1cc2c(nc1OC)CN(CCc1ccccn1)C2=O (configuration not stated) | -17%
Cc1ccc(N2CCC(N[C@@H]3CC[C@@H](N)C3)CC2)cc1Cl | 13µM*
CCCCCC(=O)N[C@H]1C[C@@H](Cc2cc(COc3ccccc3)on2)C1(C)C | 11µM*
CN1C[C@@H](NC(=O)c2ccc(F)cc2)C[C@H]1c1nc(-c2cncnc2)no1 | i
Cc1ccc(C)c(S(=O)(=O)N2CCCC(Cn3c(C4CC4)nc4cccnc43)C2)c1 (configuration not stated) | -9%
CCn1ncc(N2CCCC(CC(=O)NCc3ccccn3)C2)cc1=O (configuration not stated) | 2%
COc1ccc(CN2CCC3(CC2)Cc2ccccc2CNC3=O)cc1 | -3%
COC(=O)c1ccc2c(=O)n3nc(Nc4cc(OC)ccc4OC)sc3nc2c1 | 91%
SMILES | Pf Dd2 growth
CCCN1CCN(c2ncnc3sc(C(=O)Nc4ccc(OC(F)(F)F)cc4)c(C)c23)CC1 | 5µM*
COc1cccc(CC(=O)N2CCC(c3n[nH]c(=O)n3Cc3ccc(F)cc3)CC2)c1 | -4%
Cc1ncsc1CN1CCCC(c2nc(-c3cccnc3)no2)CCNC(=O)CC1 (configuration not stated) | i
Cc1nc2c(c(-c3ccc(Cl)cc3)n1)CCN(C(=O)c1ccccc1C)CC2 | -15%
COc1ccc(-c2cn3c(n2)sc2cc(C(=O)NCc4ccccc4OC)ccc23)cc1 | -23%
CNC(=O)C(C)(C)N1CCC[C@H]1C(=O)N1CCCCC1 | -19%[44.1 µM]
Cc1nn(-c2ccc(F)cc2)c(C)c1[C@@H]1C=C[C@@H](NC(=O)NC(C)C)C1 | 8.9µM*

Compound activity as filed in PubChem.
